Screening results from PubChem.
Only a selection was taken, and hits are over-represented in it overall.
STK33 kin inh: STK33 kinase inhibitors, primary screen, biochemical, luminescence, ADP-Glo, MBP substrate; Serine/threonine-protein kinase 33 (Homo sapiens), Q9BYT3; inhibition, % at 12.5 µM; hit rate 0.44% among 27,000; in the data active = inhibition above about 20%; inconclusive = no clear call, values can overlap the other calls
Target sequence (Q9BYT3 whole entry, looked up): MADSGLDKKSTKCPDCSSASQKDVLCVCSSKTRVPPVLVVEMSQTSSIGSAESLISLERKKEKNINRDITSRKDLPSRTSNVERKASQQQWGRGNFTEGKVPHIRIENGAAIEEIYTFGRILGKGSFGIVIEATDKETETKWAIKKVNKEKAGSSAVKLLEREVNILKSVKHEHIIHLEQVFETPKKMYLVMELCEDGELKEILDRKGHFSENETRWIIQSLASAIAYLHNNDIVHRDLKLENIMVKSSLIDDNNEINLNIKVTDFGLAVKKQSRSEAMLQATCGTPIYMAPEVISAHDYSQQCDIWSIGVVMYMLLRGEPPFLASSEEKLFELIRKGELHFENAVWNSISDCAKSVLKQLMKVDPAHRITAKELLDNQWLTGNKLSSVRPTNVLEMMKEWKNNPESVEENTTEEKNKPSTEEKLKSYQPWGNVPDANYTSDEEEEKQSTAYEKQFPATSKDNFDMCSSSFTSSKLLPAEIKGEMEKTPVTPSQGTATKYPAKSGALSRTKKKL
PD-1 reverse act: activators reversing PD-1 mediated T-cell inhibition, primary screen, luminescence, primary human CD4 T cells, PD-L1 beads. CellTiter-Glo 96 h. 29,000 tested, under 10 active. activation, % (concentration not given with the values). AID 2316, 2010; call rule not given here;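 also: 0% = median vehicle wells and 100% = positive control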
NOMO-1 viab: NOMO-1 AML cell viability reduction, primary screen, STK33 inhibitor project, CellTiter-Glo luminescence; hit rate 7.5% among 37,000; inhibition, % (no concentration beside the values); AID 2330, 2010; NOMO-1 AML viability, 72 h; in the data active = inhibition above about 80%; inconclusive = no clear call, values can overlap the other calls
* = called active by the depositor; ? = inconclusive; / = not tested or not shown.

SMILES	STK33 kin inh	PD-1 reverse act	NOMO-1 viab
CCOC(=O)C1=C(C)NC(C)=C(C(=O)OC)C1c1cccc(Cl)c1Cl (stereo not given)	-12.6	/	27.2
C[C@@H]1CN([C@@H](C)CO)C(=O)c2cc(NC(=O)Nc3cccc4ccccc34)ccc2O[C@@H]1CN(C)Cc1ccccc1	0.5	1.1	33.7
COc1ccc(NC(=O)Nc2ccc3c(c2)C(=O)N([C@H](C)CO)C[C@H](C)[C@@H](CN(C)Cc2ccc(C(F)(F)F)cc2)O3)cc1	/	-2.2	106.7*
C[C@H]1CN([C@@H](C)CO)C(=O)Cc2cc(NS(=O)(=O)c3ccc(Cl)cc3)ccc2O[C@H]1CN(C)Cc1ccc2c(c1)OCO2	-4.0	/	29.5
C[C@@H]1CN([C@H](C)CO)C(=O)c2cccc(N(C)C)c2O[C@H]1CN(C)Cc1ccc(C(F)(F)F)cc1	/	-7.3	81.5*
C[C@@H]1CN([C@@H](C)CO)C(=O)c2cccc(NC(=O)CCCCCC(=O)Nc3ccccc3N)c2O[C@H]1CN(C)Cc1ccncc1	/	0.0	4.9
COc1cccc(N(CC(=O)Nc2cccc(Cl)c2C)S(C)(=O)=O)c1	3.0	-1.1	6.2
C[C@H]1CN([C@@H](C)CO)C(=O)Cc2cc(NS(=O)(=O)c3ccc(Cl)cc3)ccc2O[C@H]1CN(C)CC1CC1	4.2	0.9	9.1
C[C@H]1CN([C@@H](C)CO)C(=O)c2cccc(NC(=O)Nc3ccccc3)c2O[C@@H]1CN(C)CC1CCCCC1	/	-3.2	89.9*
Cc1cc(C)c(NC(=O)CSc2nc(-c3ccccc3)cc(=O)[nH]2)c([N+](=O)[O-])c1	-0.9	1.4	-36.2
CC(C)n1cnc2c(NCc3ccccc3)nc(NCCO)nc21	35.4*	3.1	38.3
O=C(Oc1ccc(S(=O)(=O)c2ccc(OC(=O)c3cccs3)cc2)cc1)c1cccs1	/	-0.5	28.8
C[C@H]1CN([C@@H](C)CO)C(=O)c2cc(NC(=O)Nc3ccccc3)ccc2O[C@H]1CN(C)Cc1ccc(C(F)(F)F)cc1	-0.9	0.8	14.3
O=C(CCC(=O)N(Cc1ccccc1)Cc1ccccc1)Nc1ccc(F)cc1	/	-1.6	29.6
Cc1ccc(S(=O)(=O)N2C(=O)CCC2C(=O)Nc2ccc(I)cc2)cc1 (stereo not given)	1.7	1.8	-0.8
C[C@@H]1CN([C@@H](C)CO)C(=O)c2cc(NC(=O)Nc3ccc(C(F)(F)F)cc3)ccc2O[C@H]1CN(C)Cc1ccc(Oc2ccccc2)cc1	2.7	-7.1	118.4*
N#C/C(=C(\O)c1ccc(C(=O)c2ccccc2)cc1)c1nc2ccccc2s1	/	0.3	34.9
C[C@H]1CN([C@@H](C)CO)C(=O)c2cc(NC(=O)Nc3ccc(F)cc3)ccc2O[C@@H]1CN(C)C(=O)Nc1ccc(C(F)(F)F)cc1	/	-0.4	29.0
C[C@@H]1CN([C@@H](C)CO)C(=O)Cc2cc(NS(=O)(=O)c3ccc(Cl)cc3)ccc2O[C@@H]1CN(C)CC1CCCCC1	1.0	-5.9	101.6*
COC(=O)c1ccccc1NC(=O)CNC(=O)c1cccs1	-2.7	2.1	-25.4
C=C[C@]1(C)C[C@H](O)[C@H]2C(=C)C(=O)O[C@@H]2[C@H]1C(=C)CO	-0.8	-1.3	53.0
COc1cc(OC)c(NC(=O)CSc2nnc(-c3ccccc3)n2C)cc1Cl	1.1	-1.4	25.1
Cc1ccc(S(=O)(=O)N(C)C[C@@H]2Oc3c(NC(=O)Nc4ccc(F)cc4)cccc3C(=O)N([C@H](C)CO)C[C@@H]2C)cc1	/	/	82.2*
Cc1cc(O)cc2oc3cc(O)cc(O)c3c(=O)c12	16.3	/	/
Cc1ccc2c(C)c(C(=O)Nc3sc4c(c3C(=O)NCc3ccco3)CCC4)oc2c1	-1.2	/	102.6*
SMILES	STK33 kin inh	PD-1 reverse act	NOMO-1 viab
Cc1ccc(S(=O)(=O)N(C)C[C@H]2Oc3c(NC(=O)Nc4ccc(C(F)(F)F)cc4)cccc3C(=O)N([C@H](C)CO)C[C@@H]2C)cc1	/	/	59.4
CC(C)C(NCCC(O)c1ccc(Br)cc1)C(=O)O (stereo not given)	2.7	2.8	-19.5
COc1ccc(S(=O)(=O)N(C)C[C@@H]2Oc3ccc(NC(=O)Nc4ccc(C(F)(F)F)cc4)cc3C(=O)N([C@@H](C)CO)C[C@H]2C)cc1	/	-0.1	48.4
CSc1ccc(/C=N/n2nnnc2Nc2ccccc2)cc1	/	-2.4	94.9*
C[C@@H]1CN([C@H](C)CO)C(=O)c2cccc(NC(=O)Nc3ccc(F)cc3)c2O[C@H]1CN(C)CC1CCCCC1	/	-6.3	112.5*
COC(=O)C(Cc1c[nH]c2ccccc12)NS(=O)(=O)c1cccc2nonc12 (stereo not given)	/	1.1	-16.4
O=C1c2ccccc2C(=O)N1CCC12CC3CC(CC(C3)C1)C2	/	1.2	24.1
C[C@H](CO)N1C[C@H](C)[C@H](CN(C)C(=O)NC2CCCCC2)Oc2c(NC(=O)Nc3ccc(C(F)(F)F)cc3)cccc2C1=O	/	-5.3	71.1
C[C@@H]1CN([C@H](C)CO)C(=O)c2cccc(NC(=O)Nc3ccc(F)cc3)c2O[C@H]1CN(C)Cc1ccc(C(=O)Nc2ccccc2N)cc1	/	-2.8	127.2*
COc1ccc(NC(=O)c2ccccc2NC(=O)COc2ccc([N+](=O)[O-])cc2)cc1	1.3	4.5	-15.9
CC(C)=CCc1c(O)cc(O)c2c(=O)cc(-c3ccc(O)cc3)oc12	?	-2.1	93.9*
CC(C)N(C(=O)CSc1nc2ccc(Cl)cc2[nH]1)c1ccccc1	0.0	/	3.7
C[C@@H]1CCCCO[C@@H](CN(C)Cc2ccc(Cl)c(Cl)c2)[C@@H](C)CN([C@H](C)CO)C(=O)c2cc(NC(=O)Nc3ccccc3)ccc2O1	-0.3	-1.7	102.9*
Cc1ccc(S(=O)(=O)Nc2ccc3c(c2)CC(=O)N([C@@H](C)CO)C[C@H](C)[C@@H](CN(C)CC2CCCCC2)O3)cc1	1.9	-2.0	?
N#Cc1c(NC(=O)Cn2cnc3ccccc3c2=O)sc2c1CCC2	0.1	/	14.1
C[C@H]1CN([C@@H](C)CO)C(=O)c2cc(NC(=O)Nc3ccc(C(F)(F)F)cc3)ccc2O[C@H]1CN(C)Cc1ccccc1	-1.1	-3.0	102.6*
Cc1coc(C)c1C(=O)CC1(O)C(=O)Nc2ccc(Br)cc21 (stereo not given)	1.8	/	15.2
Cc1ccc(S(=O)(=O)N(C)C[C@@H]2Oc3ccc(NC(=O)Nc4ccc(C(F)(F)F)cc4)cc3CC(=O)N([C@@H](C)CO)C[C@@H]2C)cc1	3.2	-6.8	115.3*
COc1ccc(CN(C)C[C@H]2Oc3ccc(NC(=O)Nc4ccc(C(F)(F)F)cc4)cc3C(=O)N([C@H](C)CO)C[C@@H]2C)cc1	/	-4.6	104.4*
COC(=O)c1cc(N2C(=O)C3C4C=CC(C)(O4)C3C2=O)ccc1Cl (stereo not given)	1.8	-47.2	113.0*
COC(=O)c1ccccc1NC(=O)c1ccc(NS(=O)(=O)c2cccc3cccnc23)cc1	-0.4	1.8	10.8
COc1cccc(NC(=O)CN(c2ccc(C)cc2C)S(C)(=O)=O)c1	0.9	2.1	28.1
C[C@H]1CN([C@@H](C)CO)C(=O)c2cccc(NC(=O)c3cnccn3)c2O[C@H]1CN(C)Cc1ccc(C(=O)Nc2ccccc2N)cc1	/	-5.9	129.1*
Cc1ccc(S(=O)(=O)N(CC(=O)O)c2ccc(C)c(C)c2)cc1	-3.3	2.3	14.7
COc1cccc(S(=O)(=O)N2CCCC2C(=O)O)c1 (stereo not given)	-5.3	1.5	5.5
SMILES	STK33 kin inh	PD-1 reverse act	NOMO-1 viab
COc1ccc(C2CC(=O)Oc3cc(O)cc(O)c32)cc1 (stereo not given)	0.0	0.1	6.1
Cc1sc(NC(=O)CCn2cnc3ccccc3c2=O)c(C#N)c1C	-0.3	1.0	-15.0
CC1(C)CC(=O)C2=C(C1)N(Cc1cccnc1)C(=O)C2(NC(=O)c1ccco1)C(F)(F)F (stereo not given)	0.3	1.1	7.1
C[C@@H]1CN([C@@H](C)CO)C(=O)c2cccc(NC(=O)c3nc4ccccc4s3)c2O[C@@H]1CN(C)Cc1ccc(C(=O)O)cc1	/	-0.3	14.9
COC(=O)c1ccc(NC(=O)CN(c2ccc(Br)c(C)c2)S(C)(=O)=O)cc1	2.0	-0.2	10.8
COC(=O)c1c(NC(=O)c2ccc(NS(C)(=O)=O)cc2)sc2c1CCCC2	0.5	/	27.3
Cn1c2ccccc2c2c3c(c4c5ccccc5n(CCC#N)c4c21)CNC3=O	109.2*	-12.7	140.5*
